DT40 TDP1 no CPT = qHTS for Inhibitors of human tyrosyl-DNA phosphodiesterase 1 (TDP1): qHTS in cells in absence of CPT | Potency, µM (series often up to 46.2 µM), hits mostly inhibitors | AID 686978, 2013 | 420,000 tested, 15% active | DT40 Tdp1-/- hTDP1 cells, no CPT, ATP luminescence, 48 h; further: nearly all actives have a fitted effect of over 55% in size
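Luminescent ATP content (CellTiter-Glo) served as the growth readout. Knockout chicken DT40 cells expressing human TDP1 were exposed to compounds without camptothecin for a minimum 48 hr at 37 °C.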
IL1B secr inh = blocks inflammasome-driven IL-1 beta release. THP-1 LPS/ATP IL-1B secretion, AlphaLISA, 16 h; hits give low values. activity change, % at 57.5 µM. 360,000 tested, 4.7% active; in the data active means activity change below about -50%; inconclusive means mostly about -30% to -49%
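Secreted IL-1B measured by AlphaLISA bead assay after 16 h compound exposure of THP-1 cells; compounds (final up to 57.5 uM) added 1 h before LPS (250 ng/mL) and ATP (1.25 mM) stimulation; lower signal means less secretion.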
HepG2 tox = HepG2 cytotoxicity, counter-screen for TGF-b inhibitors; HepG2 CAGA-GFP viability, ATP luminescence, 18 h; Potency, µM (doses to about 46.1 µM), actives largely listed as cytotoxic; 410,000 tested, 0.76% active; AID 588856
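CellTiter-Glo luminescence gave cytotoxicity after 18 hours at 37 degrees C. The cells were HepG2 CAGA-GFP in 1% FBS DMEM, stimulated with 500 pg/mL TGF-beta after compound addition. %Activity was normalised to no-cell wells (complete cell-killing) and DMSO (no toxicity), and curves were fitted and classified.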
TDP1 cell CPT = growth inhibition of DT40 Tdp1-/-;hTDP1 cells with camptothecin (screen for TDP1 inhibitors). chicken DT40 Tdp1-/-;hTDP1 cells + 20 nM CPT, ATP luminescence, 48 h. Potency, µM (highest dose often 46.2 µM), most hits filed as inhibitors. 420,000 tested, 12% active. AID 686979; further: nearly all actives have a fitted effect of over 55% in size
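Cell growth measured by CellTiter-Glo luminescence after a minimum 48 h, 37 C compound exposure with 20 nM CPT in Tdp1-knockout DT40 cells stably expressing hTDP1, seeded 400/well; qHTS titration format.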
TGFb SMAD3 inh = inhibitors of TGF-b signaling | AID 588855 | Potency, µM (series often up to 46.1 µM), usual class: inhibitors | HepG2 CAGA-GFP TGF-b/SMAD3 reporter, GFP fluorescence, 18 h; TGF-beta stimulated, 500 pg/mL final | 410,000 tested, 1.2% active; further: nearly all actives have a fitted effect of over 65% in size
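Inhibition was scored as loss of TGF-beta-induced (500 pg/mL final, 18 hours, 37 degrees C) GFP in HEPG2 cells carrying a CAGA-GFP reporter, in DMEM with 1% FBS. Well GFP was summed per cell; Activity was normalised to unstimulated and stimulated DMSO wells, then concentration-response fitting.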
TDP1 inh = TDP1 (human) enzyme inhibition. 350,000 tested, 0.28% active. Q9NUW8. AID 485290. Potency, µM (series often up to 130 µM), actives largely listed as inhibitors. recombinant TDP1, AlphaScreen DNA substrate cleavage; further: nearly all actives have a fitted effect of over 40% in size
Target sequence (Q9NUW8 whole entry, looked up): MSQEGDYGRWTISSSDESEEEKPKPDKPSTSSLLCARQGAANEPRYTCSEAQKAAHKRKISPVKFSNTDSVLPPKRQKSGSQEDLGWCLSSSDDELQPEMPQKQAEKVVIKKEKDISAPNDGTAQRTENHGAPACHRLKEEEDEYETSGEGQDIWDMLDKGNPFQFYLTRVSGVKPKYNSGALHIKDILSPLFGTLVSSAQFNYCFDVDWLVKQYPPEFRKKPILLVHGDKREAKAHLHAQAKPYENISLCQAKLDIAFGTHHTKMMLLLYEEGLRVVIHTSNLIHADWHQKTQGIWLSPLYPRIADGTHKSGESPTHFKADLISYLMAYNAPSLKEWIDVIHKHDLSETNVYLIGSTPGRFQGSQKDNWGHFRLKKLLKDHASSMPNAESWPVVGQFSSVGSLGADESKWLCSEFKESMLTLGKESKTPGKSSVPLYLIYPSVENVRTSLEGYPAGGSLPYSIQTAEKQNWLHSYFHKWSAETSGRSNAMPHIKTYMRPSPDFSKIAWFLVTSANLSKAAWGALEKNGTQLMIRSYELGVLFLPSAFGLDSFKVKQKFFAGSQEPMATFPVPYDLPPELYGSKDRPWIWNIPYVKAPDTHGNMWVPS
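E. coli-derived human Tdp1, 1 nM final. Cpd preinc 15 min RT; substrate 15 nM final, 5 min RT; AS bead mix 10 ug/ml final, 10 min RT. Signal loss = tyrosine-FITC cleavage. No-enzyme wells = max signal.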
Hits are given with their value; n = inactive; u = inconclusive; x = no result shown; [ ] = another dose, or the depositor's remark. This is a sample that favours compounds with a hit; in the whole collection about 19% have one here. Unless noted, the call rests on the fitted dose curve; in most records, active means well fitted curve in the direction sought with a large enough effect; inconclusive means small, poorly fitted or top-dose-only effect, or another doubt; inactive means no such curve, though single readings can be large; an effect the other way counts as inactive or inconclusive.

SMILES	DT40 TDP1 no CPT	IL1B secr inh	HepG2 tox	TDP1 cell CPT	TGFb SMAD3 inh	TDP1 inh
CCOC(=O)c1c(NC(=O)COC(=O)c2ccc(O)cc2)sc(C(=O)NC)c1C	21µM	n	n	18µM	n	x
Cc1ccc(NC2=C(Cl)C(=O)OC2OC(=O)c2ccco2)cc1C (centres undefined)	u	-87	n	u	n	n
NCCCC(N)CC(=O)NC1CNC(=O)C(C2CC(O)N=C(N)N2)NC(=O)/C(=C/NC(N)=O)NC(=O)C(CO)NC(=O)C(CO)NC1=O (centres undefined)	x	x	x	x	x	n
O=C(c1ccc(Cl)cc1)N(c1ccccn1)C1CCCCC1	25.9µM	n	n	n	n	n
Cc1nn(-c2ccccc2)c(Cl)c1C(=O)N(C)CC(=O)Nc1cccc(F)c1	u	n	n	u	n	n
COc1ccc(CCC2=NCCN2C(CC(C)C)c2nc3ccccc3[nH]2)cc1 (centres undefined)	16µM	n	n	21µM	n	x
COc1ccc2c(c1)c1ncn(Cc3ccco3)c(=O)c1n2C	13µM	n	n	n	n	n
CC(=O)Nc1ccc(-n2cc3c(c2-c2ccc(C)cc2)c(=O)n(C)c(=O)n3C)cc1	u	x	n	u	n	n
COc1ccc(CCNC(=O)CCCn2c(=O)c3ccccc3n(CC(=O)Nc3ccc(C)cc3Cl)c2=O)cc1OC	u	x	n	u	u	n
Cc1cc2c(cc1S(=O)(=O)N1CCN(c3cccc(C(F)(F)F)c3)CC1)OCC(=O)N2	u	n	n	18.4µM	n	n
CCc1ccc(/C=C2/SC(=S)N(CCC(=O)Nc3cccnc3)C2=O)cc1	n	n	n	u	n	n
COC(=O)c1ccc(Cn2c(C)c(C(=O)NCc3ccc(C#N)cc3)sc2=O)o1	n	n	n	n	n	x
CCCN1CCC(=O)N(C(CSc2ccc(Br)cc2)Cc2ccccc2)CC1 (centres undefined)	x	x	n	x	n	n
CCN(CC)CCCNC(=O)Cn1nc(N2CCN(c3ccccc3OC)CC2)ccc1=O	u	x	n	n	n	n
CCOC(=O)c1c(CN(C)C)oc2cc(CN(C)C)c(O)c(CSc3ccccc3)c12	n	-50.0	n	n	n	n
Brc1cc2c(cc1CN1CCc3ccccc3C1)OCO2	u	n	n	u	u	x
COc1cc(OC)nc(-n2ncc(Br)c(Br)c2=O)n1	0.82µM	-95.8	11.2µM	0.651µM	3.55µM	n
Cc1ccc(C)c(C(=O)N(Cc2nc(-c3ccc(Cl)cc3)no2)C(C)C)c1	18.4µM	n	n	u	10µM	n
Fc1c(F)c(F)c(/C=N/NC(=S)Nc2cccnc2)c(F)c1F	18µM	-102	n	u	n	n
CCCCCN1C(C(=O)c2ccccc2)=C(NC(=O)c2ccc(C)cc2)c2ccccc2S1(=O)=O	16µM	x	n	18µM	u	n
O=C(Cn1c(=O)c(=O)n(Cc2ccccc2)c2ccc(Cl)cc21)NCC1CCCO1 (centres undefined)	n	n	n	n	n	n
O=C(NCCCN1CCN(c2ccccc2F)CC1)c1sc2ncccc2c1-n1cccc1	20.6µM	x	n	u	u	n
Cc1cc(NC(=O)c2ccco2)sc1C	u	n	n	u	n	n
Cc1ccccc1-c1cc2nc(NCc3ccc(N(C)C)cc3)n(C)c(=O)c2s1	16µM	n	n	u	u	x
Cc1cnc(-n2ncc(C(=O)N(C)C3CCOC3)c2C)nc1-c1ccc(F)cc1 (centres undefined)	n	x	x	n[9.04 µM]	x	x
Cc1cc(N2CCCC2)ccc1/C=C1/C(=O)N(C)C(=S)N1C	8.2µM	n	n	9.2µM	n	n
Cc1nc(SCC(=O)N2CCN(C(=O)c3ccco3)CC2)c2c(C)c(C)sc2n1	u	n	n	u	n	n
Cc1ccc(C2=NN(C(=O)CCl)C(c3cccs3)C2)o1 (centres undefined)	2.6µM	-102	8.9µM	2.1µM	8.9µM	n
CC1CCC(C(=O)O)NC1c1ccc(C#CCN(C)C)cc1 (centres undefined)	x	x	x	x	x	n[21 µM]

Screening results from PubChem BioAssay.
